Values joined by “and” are separate entries in the source; they are usually repeats but may differ in a detail not shown here. Equal values may be shown once. About 4,000 (25%) of roughly 16,000 compounds were called active. About 26% were inconclusive and are not listed. The call rests on the fitted dose curve; in most records, active means well fitted curve in the direction sought with a large enough effect; inconclusive means small, poorly fitted or top-dose-only effect, or effect the other way; inactive means no such curve, though single readings can be large or run the other way. A selection follows.
Target: Cytochrome P450 2C9 (Homo sapiens) (UniProt P11712)
Assay: Cytochrome panel assay with activity outcomes
Details: recombinant CYP, pro-luciferin dealkylation, luminescence, p450-cyp2c9; series mostly up to 57.1 µM
On the % scale 0 is the no-effect control and ±100 the full control effect.

Sequence of Cytochrome P450 2C9 (Homo sapiens) (P11712 whole entry, looked up): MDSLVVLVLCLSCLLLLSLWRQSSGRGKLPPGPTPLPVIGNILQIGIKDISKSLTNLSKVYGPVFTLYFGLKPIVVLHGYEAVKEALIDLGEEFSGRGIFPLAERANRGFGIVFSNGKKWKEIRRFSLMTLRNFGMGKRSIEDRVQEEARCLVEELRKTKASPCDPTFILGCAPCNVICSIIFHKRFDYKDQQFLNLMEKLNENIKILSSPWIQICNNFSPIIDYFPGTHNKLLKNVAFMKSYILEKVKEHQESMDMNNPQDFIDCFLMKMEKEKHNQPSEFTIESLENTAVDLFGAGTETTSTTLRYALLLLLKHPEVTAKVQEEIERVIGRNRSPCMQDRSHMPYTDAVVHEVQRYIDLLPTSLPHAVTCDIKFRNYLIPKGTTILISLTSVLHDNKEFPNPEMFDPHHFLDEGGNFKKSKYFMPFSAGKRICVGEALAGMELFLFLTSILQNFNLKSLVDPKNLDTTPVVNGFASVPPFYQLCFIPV

| Structure (SMILES) | AC50 | activity, negative = inhibition |
| --- | --- | --- |
| CN1CCc2nc(N)nc(-c3nc(N)nc4c3CN(C)CC4)c2C1 | – | 5.01% [at 11.4 µM] (inactive) |
| Cc1cc(C)c(C(N)=O)c(SCC(=O)c2ccc(Cl)cc2)n1 | 12.6 µM (active) | – |
| NC(=O)C(=O)O | inactive | – |
| Cn1c(=O)n(C)c2cc(S(=O)(=O)O)ccc21 | inactive | – |
| CCN1C(=O)[C@H]2[C@H]3[C@H](O)[C@H](O)C/C(=N/O[C@@H]4O[C@@H](COC(C)=O)[C@@H](OC(C)=O)[C@@H](OC(C)=O)[C@H]4OC(C)=O)[C@H]3CC[C@@H]2C1=O | – | 23.1% [at 11.4 µM] (inactive) |
| CC(=O)NCCNc1ncnc2ccc(-c3ccccc3C#N)cc12 | – | -2.36% [at 2.29 µM] (inactive) |
| C[C@@]1(C(=O)O)CCC[C@@H]1C(=O)O | – | 2.33% [at 11.4 µM] (inactive) |
| O=C(C1CCC(=O)N1Cc1ccccc1Cl)N1CCN(c2cccc(Cl)c2)CC1 (stereo not given) | 15.8 µM (active) | – |
| CCOC(=O)C1(S(=O)(=O)c2ccc(Cl)cc2)CCN(Cc2ccc(Cl)cc2)CC1 | 3.55 µM (active) | – |
| COc1ccc(Oc2ncc3ncc(=O)n(C)c3n2)cc1 | inactive | – |
| CC(=O)N[C@@H](C(=O)O)C(C)(C)SN=O | inactive | – |
| CC(C)(Oc1ccc(CCNC(=O)c2ccc(Cl)cc2)cc1)C(=O)O | inactive | – |
| O=C(c1cc(C(F)(F)F)cc(C(F)(F)F)c1)N1CCC[C@@]2(CCN(c3ccncc3)C2)C1 | inactive | – |
| NCCSS(=O)(=O)CCN | – | -9.3% [at 11.4 µM] (inactive) |
| COc1ccc(CN(CCN(C)C)c2ccccn2)cc1 | inactive | – |
| O=C(Oc1ccc(OC(=O)c2ccco2)c(S(=O)(=O)c2ccc(Br)cc2)c1)c1ccco1 | 0.708 µM (active) | – |
| COc1ccc(-n2c(=O)c(-c3cccc(F)c3)nc3cncnc32)cc1 | inactive | – |
| COc1cccc(C(C(=O)Nc2ccc(F)cc2)N(C(=O)Cn2nnc3ccccc32)C2CC2)c1 (stereo not given) | 12.6 µM (active) | – |
| Cc1ccccc1C(=O)Oc1ccc(Br)cc1C(=S)N1CCCC1 | 11.2 µM (active) | – |
| COc1ccccc1CN1CC2(CCN(C(=O)c3cnccn3)CC2)C1 | inactive | – |
| COc1cc([C@H](O)C(=O)O)ccc1O | inactive | – |
| O=C(CCNC(=O)Cn1ccc2ccccc2c1=O)NCCCN1CCN(c2ccc(F)cc2)CC1 | inactive | – |
| Cc1ccn2cc(CSc3ccccc3N)nc2c1 | inactive | – |

| Structure (SMILES) | AC50 | activity, negative = inhibition |
| --- | --- | --- |
| Cc1noc(NS(=O)(=O)c2ccc(N/C=C\C(=O)c3ccc4c(c3)OCO4)cc2)c1C | 14.1 µM (active) | – |
| O=C(O)Cc1ccc(O)c(O)c1 | inactive | – |
| Cc1ccccc1NS(=O)(=O)c1ccc2[nH]cc(C(=O)N(C)Cc3ccco3)c(=O)c2c1 | 12.6 µM (active) | – |
| O=C1c2ccccc2NC(c2ccc(F)cc2)N1Cc1ccco1 (stereo not given) | 3.16 µM (active) | – |
| Oc1ccc([C@@H]2CNCCc3c2cc(O)c(O)c3Cl)cc1 | inactive | – |
| COC(=O)N1CCC[C@@]2(CCN(C(=O)Nc3ccccc3)C2)C1 | inactive | – |
| Cc1cc(CC(=O)O)n(C)c1C(=O)c1ccc(Cl)cc1 | inactive | – |
| O=C1C=C[C@@H](O)[C@H]2[C@@H]3C(=O)N(c4cccc(Oc5ccccc5)c4)C(=O)[C@@H]3CC[C@H]12 | – | -24.8% [at 11.4 µM] (inactive) |
| N[C@H](C(=O)O)[C@@H](O)c1cnc[nH]1 | – | 20.3% [at 11.4 µM] (inactive) |
| CCCCNN | – | -5.3% [at 11.4 µM] (inactive) |
| Cc1cccc(NC(=S)NC(=O)CCc2ccccc2)c1 | 7.94 µM (active) | – |
| N#C/C(=C\Nc1ccccn1)C(=O)C1CC1 | – | 2.34% [at 11.4 µM] (inactive) |
| CN(C)c1cc(-c2cccc(NS(C)(=O)=O)c2)ncn1 | – | 16.1% [at 2.29 µM] (inactive) |
| Cc1ccccc1C1C(C#N)=C2N=C(N)c3c(sc4c3CCCCC4)N2C2=C1C(=O)CC(C)(C)C2 (stereo not given) | 3.55 µM (active) | – |
| COC(=O)N1CCC2(CCCN(C(c3ccccc3)c3ccccc3)C2)CC1 | 31.6 µM (active) | – |
| CC(=O)OC[C@H]1O[C@@H](O/N=C(\C)CCN2CCCc3nc(C)c(C)cc32)[C@H](OC(C)=O)[C@@H](OC(C)=O)[C@H]1OC(C)=O | – | 18.1% [at 11.4 µM] (inactive) |
| CN(C)c1nc(-c2cccc(NS(C)(=O)=O)c2)nc2ccccc12 | – | 15.7% [at 2.29 µM] (inactive) |
| NNC(=O)c1nn(-c2ccc(Cl)cc2)ccc1=O | inactive | – |
| Cc1cccnc1NC(=O)C12CCC(C)(C(=O)O1)C2(C)C (stereo not given) | inactive | – |
| CC(C)(C)N1C(=O)[C@@H]2[C@H]3C(=CC[C@H]2C1=O)C(=O)[C@H]1O[C@H]1[C@H]3O | – | 4.81% [at 11.4 µM] (inactive) |
| COc1ccc(C2C(=O)N(CCc3ccccc3)CC(=O)N2C2CCCC2)cc1 (stereo not given) | 22.4 µM (active) | – |
| CC(=O)NC1=NN(c2ccccc2)C(=O)C1 | inactive | – |
| Cn1cccc1C(=O)N1CCC2(CCN(C(=O)Nc3cccc(F)c3)CC2)CC1 | inactive | – |

| Structure (SMILES) | AC50 | activity, negative = inhibition |
| --- | --- | --- |
| COc1ccc(-n2c(=O)c(-c3ccccc3)nc3cnc(N4CCNCC4)nc32)cc1 | inactive | – |
| CCOc1ncnc2c1oc1nc(CC(C)C)c3c(c12)CC(C)(C)OC3 | 20 µM (active) | – |
| COC(=O)c1sccc1NC(=O)c1cc(-c2ccc(C)cc2C)nc2ccccc12 | 2.24 µM (active) | – |
| O=C(CC(c1ccccc1)c1ccccc1)NCC1CCCO1 (stereo not given) | 20 µM (active) | – |
| Cc1ccccc1OCCCN1CCCC1 | inactive | – |
| O=c1ccc2cc(O)c(O)cc2o1 | inactive | – |
| Cc1ccc(C(=O)C2CCNCC2)cc1 | inactive | – |
| N#Cc1ccc(Oc2nc(C(N)=O)cc(-c3ccccc3)n2)cc1 | 6.31 µM (active) | – |
| CC(=O)N1CCC2(CC1)CN(c1ccccc1)C2 | inactive | – |
| O=C1C[C@@H](O)[C@@H](O)[C@H]2[C@@H]3C(=O)N(C4CCCCC4)C(=O)[C@@H]3CC[C@H]12 | – | 14.6% [at 11.4 µM] (inactive) and -0.457% [at 11.4 µM] (inactive) and -8.99% [at 11.4 µM] (inactive) |
| C=CCNC(=O)CC(=O)N/N=C/c1cccc(Br)c1 | inactive | – |
| CC(=O)N1CCC2(CC1)CCN(C(=O)Nc1cccc(F)c1)CC2 | inactive | – |
| COc1ccc(/C=C(/C(=O)Nc2ccccc2C(=O)NC(C)C)c2ccccc2)cc1 | 10 µM (active) | – |
| NC(=O)N[C@H]1NC(=O)NC1=O | inactive | – |
| N#Cc1c(NC(=O)C2CC(c3ccccc3Cl)=NO2)sc2c1CCC2 (stereo not given) | 0.708 µM (active) | – |
| C/C(=N\NC(=O)c1cccc(Br)c1)c1ccc(Br)cc1 | inactive | – |
| COC(=O)[C@@]1(Cc2ccc(OC)cc2)[C@H]2c3cc(C(=O)N(C)C)[nH]c3C[C@H]2CN1C(=O)c1ccccc1 | 3.98 µM (active) | – |
| COC(=O)C1=C(C)C(c2ccc(OC)cc2)NC(=S)N1 (stereo not given) | 15.8 µM (active) | – |
| CC(C)OC(=O)C(C)(C)Oc1ccc(C(=O)c2ccc(Cl)cc2)cc1 | inactive | – |
| Oc1c(Br)cc(CN(Cc2cc(Br)c(O)c(Br)c2)C2CCCCC2)cc1Br | 2.51 µM (active) | – |
| CC(C)CCNC1=NCCCCC1 | inactive | – |
| Cn1cc(-c2nc3cnc(N4CCOCC4)nc3n(CCC#N)c2=O)c2ccccc21 | inactive | – |
| CCCNC(=O)OC[C@@H]1O[C@H](c2ccccc2)C=C[C@@H]1Oc1ccc(OC)cc1 | – | -29.7% [at 11.4 µM] (inactive) |

| Structure (SMILES) | AC50 | activity, negative = inhibition |
| --- | --- | --- |
| COc1ccc(CNC(=O)c2csc(Cc3ccc(OC)cc3)n2)cc1 | 10 µM (active) | – |
| CCCOc1ccc(C(=O)CCNc2ccc(C)c(Cl)c2)cc1 | inactive | – |
| CC(C)NC(=O)N1CC2(CCN(S(=O)(=O)c3ccccc3)CC2)C1 | inactive | – |
| O=C(Cc1cccs1)N/N=C/C(Br)=C/c1ccccc1 | 2.82 µM (active) | – |
| CCCCC(=O)NCCc1c(Cc2ccccc2)[nH]c2ccccc12 | inactive | – |
| CC[C@]1(O)C[C@@H]2CN(CCc3c([nH]c4ccccc34)[C@](C(=O)OC)(c3cc4c(cc3OC)N(C)[C@H]3[C@](O)(C(=O)OC)[C@@H](C(=O)OC)[C@@]5(CC)C=CCN6CC[C@@]43[C@@H]65)C2)C1 | inactive | – |
| COc1ccc(-c2nc3cnc(N4CCN(C)CC4)nc3n(C3CC3)c2=O)cc1 | inactive | – |
| Cc1ccc(C)c(NC(=S)N(CCc2nc3cc(C)c(C)cc3[nH]2)Cc2cccnc2)c1 | 3.98 µM (active) | – |
| Cc1noc(C)c1-c1cncnc1N1CCN(C)CC1 | – | 15.2% [at 2.29 µM] (inactive) |
| CC(C)(C)C(=O)[C@H]([C@@H](c1ccccc1)N1CCOCC1)N1CCOCC1 | – | 3.46% [at 11.4 µM] (inactive) |
| Cc1nnc(SCC2=C(C(=O)O)N3C(=O)[C@@H](NC(=O)Cn4cnnn4)[C@@H]3SC2)s1 | inactive | – |
| CN1CCN(c2nc(-c3ccccc3)cc(C(F)(F)F)n2)CC1 | inactive | – |
| COc1ccc(C(=O)N2CCC3(CCCN(C(=O)Nc4cccc(F)c4)C3)CC2)cc1 | inactive | – |
| COCCn1c(=O)c(-c2ccc(Cl)cc2)nc2cnc(N3CCOCC3)nc21 | inactive | – |
| CS(=O)(=O)N1CCC2(CCN(Cc3nccs3)CC2)CC1 | inactive | – |
| CN(Cc1ccccc1)c1nc(-c2ccc([N+](=O)[O-])cc2)nc2ccccc12 | 0.501 µM (active) | – |
| O=C(CNC(=O)c1ccco1)OC(C(=O)c1ccccc1)c1ccccc1 (stereo not given) | 25.1 µM (active) | – |
| COc1ncc2nc(-c3cc(F)cc(F)c3)c(=O)n(C[C@H]3CCCO3)c2n1 | inactive | – |
| CCNCCCNCCCNCCCNCC | inactive | – |
| Cc1ccc(NC(=O)N(Cc2ccco2)C(C)c2ccco2)cc1C (stereo not given) | 12.6 µM (active) | – |
| CCOC(=O)c1cc2sc(C)cc2n1CCCN1C(=O)c2ccccc2C1=O | 3.55 µM (active) | – |
